Assay outcomes: PubChem, National Center for Advancing Translational Sciences (NCATS)
NS1 inh: blocks influenza NS1 protein function; Potency, µM (titrated, usually from 46.1 µM); 270,000 compounds, 0.4% hits; AID 2326; calls by dose curve; further: actives are rising curves; nearly all actives have a fitted effect of over 50% in size
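In this qHTS, NS1 from influenza A is expressed in budding yeast, where it slows growth. Cells are switched from glucose to 2% galactose medium (pH 6.0, -URA), treated with compound, and growth recovery is read at OD600.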
HCV inh: blocks hepatitis C virus; Huh7.5.1 HCVcc-Cre infection, luciferase reporter, 44 h; Potency, µM (highest dose often 41.8 µM), most hits filed as inhibitors; 340,000 compounds, 3.4% hits; AID 651820
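Cells seeded at 1,000/well and cultured 4 h, then compounds added followed by HCVcc-Cre virus (~0.5 moi). After 44 h further culture, luciferase substrate was added, plates held 15 min at room temperature, and luminescence read for 15 sec.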
Pf growth 48h: inhibits P. falciparum growth in the first generation, 48 h; P. falciparum luciferase growth in erythrocytes, 48 h; Potency, µM (top dose mostly 28.7 µM), actives largely listed as inhibitors; 310,000 compounds, 5.9% hits
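Luciferase-expressing P. falciparum in infected erythrocytes (2% hematocrit, 0.1% parasitemia final) in RPMI 1640/0.5% Albumax were exposed to compound for 48 hours at 37 C, 5% CO2; growth read as luminescence.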
SARS PLP yeast: blocks SARS-CoV papain-like protease in a yeast assay; Potency, µM (doses to about 32.9 µM), usual class: activators; S. cerevisiae expressing SARS-CoV PLpro, growth rescue; 330,000 compounds, 0.19% hits; calls by dose curve; further: nearly all actives have a fitted effect of over 55% in size
AMA1-RON2 inh: disrupts binding of P. falciparum AMA1 to RON2 | AlphaScreen AMA1-biotinylated RON2 peptide binding | Potency, µM (series often up to 58.2 µM), hits mostly inhibitors | 360,000 compounds, 0.2% hits; further: nearly all actives have a fitted effect of over 45% in size
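AMA1 (3D7) with his tag at 25 nM final met compounds first, then biotinylated RON2 peptide at 25 nM; detection used donor plus acceptor beads, 10 µg/mL apiece, read by AlphaScreen after 30 min at room temperature.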
Pf growth 96h: P. falciparum growth inhibition at 96 hours | P. falciparum luciferase reporter growth, 96 h | 320,000 compounds, 6.9% hits | Potency, µM (highest dose often 28.7 µM), hits mostly inhibitors
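Erythrocytes infected with luciferase-expressing P. falciparum were dispensed at 2% hematocrit and 0.05% parasitemia (final), then incubated with compounds 96 hours at 37 C in 5% CO2. Luminescence after detection reagent addition reported growth.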
HCV confirm: HCV inhibition, cherry-pick confirmation | Potency, µM (highest dose often 41.8 µM), usual class: inhibitors | shares compounds with HCV inh | 640 compounds, 78% hits | AID 720575 | HCVcc-Cre infectious virus cell assay, luciferase, inhibition; further: nearly all actives have a fitted effect of over 80% in size
HCV cytotox: host cell cytotoxicity counter-screen for HCV inhibitors; 640 compounds, 22% hits; shares compounds with HCV inh; HCV host cell line cytotoxicity counterscreen; Potency, µM (series often up to 41.8 µM), most hits filed as inhibitors; AID 720576;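 further: 44 h compound exposure; nearly all actives have a fitted effect of over 55% in size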
Each line names hits and unclear results; the compound was inactive in the other large screens (follow-up assays come after a bar, where shown); ! = not confirmed by another sample. Shown are actives, neighbours in structure and some others; about 12% of the full set was active somewhere. Unless noted, the call rests on the fitted dose curve; in most records, active means well fitted curve in the direction sought with a large enough effect; inconclusive means small, poorly fitted or top-dose-only effect, or another doubt; inactive means no such curve, though single readings can be large; an effect the other way counts as inactive or inconclusive.

C=C(c1ccc(O)cc1)c1ccc(O)cc1	HCV inh 8.9µM | HCV confirm 14µM | HCV cytotox inactive
COC(=O)c1nn2c(C(F)(F)F)cc(-c3ccc(Br)o3)nc2c1Br	HCV inh 5.6µM, AMA1-RON2 inh inconclusive (no result: Pf growth 96h) | HCV confirm inconclusive | HCV cytotox inactive
O=C1CSC(c2cccc([N+](=O)[O-])c2)N1CCc1ccccc1 (stereo unspecified)	Pf growth 48h inconclusive, SARS PLP yeast inconclusive, Pf growth 96h inconclusive
O=C(NCc1cccnc1)/C(=C/c1ccc(-c2cccc(C(F)(F)F)c2)o1)NC(=O)c1ccccc1	none
CC(C)Cn1c(N)c(C(=O)CSc2ccccc2)c(=O)n(C)c1=O	HCV inh inconclusive | HCV confirm 7.9µM | HCV cytotox inconclusive
CCCCc1nc(C(N)=O)c2[nH]c(=O)n(-c3ccc(OCC)cc3)c2n1	none
Oc1ccccc1N=Nc1nc(-c2ccccc2)c(-c2ccccc2)[nH]1	HCV inh 3.5µM, AMA1-RON2 inh inconclusive, Pf growth 96h 2.1µM (no result: Pf growth 48h) | HCV confirm 7.9µM | HCV cytotox inactive
COC(=O)c1c(NC(=O)Cc2cccs2)sc2c1CCCC2	HCV inh 5µM, Pf growth 96h inconclusive | HCV confirm 13µM | HCV cytotox inconclusive
CCOC(=O)C1CCN(C(=O)Cn2nc(C)n3c(cc4cc(F)ccc43)c2=O)CC1	none
COc1cc(OC)cc(C(=O)Nc2nc(-c3ccccc3)c(-c3ccccc3)o2)c1	HCV inh 7.1µM, Pf growth 48h inconclusive, Pf growth 96h inconclusive | HCV confirm 13µM | HCV cytotox inactive
COc1ccc(CCC(C)NC(=O)Cc2ccc(OC)c(OC)c2)c(OC)c1 (stereo unspecified)	HCV inh 7.1µM | HCV confirm 11µM | HCV cytotox inconclusive
Cc1cc(C)nc(NCC(O)CNc2ccccc2Cl)n1 (stereo unspecified)	HCV inh inconclusive | HCV confirm 28µM | HCV cytotox inactive
C[C@@H](NC(=O)c1nc[nH]c1C(=O)NCc1ccccc1)c1ccccc1	Pf growth 96h inconclusive (no result: NS1 inh)
Cn1c(Br)nc2c1c(=O)n(Cc1ccccc1)c(=O)n2C	none
CSc1ccc(CN2CCN(Cc3ccc([N+](=O)[O-])cc3)CC2)cc1	HCV inh inconclusive, Pf growth 48h inconclusive, AMA1-RON2 inh inconclusive, Pf growth 96h inconclusive (no result: NS1 inh) | HCV confirm 4µM | HCV cytotox 7µM
Cc1ccc(-c2nc3c(c(=O)[nH]c(=O)n3Cc3ccccc3)n2C)o1	none (no result: NS1 inh)
Cc1ccc(C)c(OCCn2cc(C(=O)O)c3ccccc32)c1	none (no result: NS1 inh)
COCCCN(CC(=O)Nc1ccc(N2CCOCC2)cc1)S(=O)(=O)c1ccccc1	Pf growth 96h inconclusive (no result: NS1 inh)
O=C(NCCN1CCC(Cc2ccccc2)CC1)C1CCN(S(=O)(=O)N2CCC3(CC2)OCCO3)CC1	HCV inh 6.3µM, Pf growth 48h inconclusive (no result: NS1 inh) | HCV confirm inconclusive | HCV cytotox inactive
CCn1cc(C(=O)NC(C)C2CC3CCC2C3)cn1 (stereo unspecified)	none
COc1ccc(Nc2nc(NC(C)(C)C)nc(N3CCOCC3)n2)c(OC)c1	HCV inh 7.1µM, Pf growth 48h inconclusive, AMA1-RON2 inh inconclusive | HCV confirm 7µM | HCV cytotox inactive
CCC(C)NC(=O)CSc1nc(-c2cccs2)cc(C(F)(F)F)n1 (stereo unspecified)	HCV inh 4.5µM, Pf growth 96h 5.2µM (no result: Pf growth 48h) | HCV confirm 20µM | HCV cytotox inactive
CCOC(=O)c1cc(-c2ccccc2)nc2c(O)cccc12	HCV inh inconclusive (no result: NS1 inh, Pf growth 48h, SARS PLP yeast, Pf growth 96h)
O=[N+]([O-])c1ccc(CN2CCCCCC2)cc1	Pf growth 96h inconclusive
Cc1nn(C)c(C)c1NC(=O)CCSc1nc(-c2ccco2)cc(C(F)(F)F)n1	HCV inh 4µM (no result: Pf growth 96h) | HCV confirm inconclusive | HCV cytotox inactive
O=C(c1cc(COc2ccc3ncccc3c2)on1)N1CCC[C@H]1CO	HCV inh inconclusive, Pf growth 96h inconclusive | HCV confirm 7.9µM | HCV cytotox 14µM
CCCCCCCCn1ccc(=N)cc1	HCV inh 0.89µM, Pf growth 48h 0.37µM, Pf growth 96h inconclusive | HCV confirm 1.8µM | HCV cytotox 2.2µM
Nc1nc2n(n1)C(c1cccc(Cl)c1)CC(c1ccc(F)cc1)N2 (stereo unspecified)	Pf growth 96h inconclusive (no result: Pf growth 48h)
C#CCn1c(S(=O)(=O)Cc2ccc(C)cc2)nc(-c2ccccc2)c1-c1ccccc1	HCV inh inconclusive, Pf growth 48h inconclusive, Pf growth 96h inconclusive
CCOc1ccccc1NC(=O)/C=C/c1ccccc1[N+](=O)[O-]	HCV inh inconclusive, Pf growth 96h inconclusive | HCV confirm inconclusive | HCV cytotox inactive
COCC1CCCCC1OS(N)(=O)=O (stereo unspecified)	none
Cc1ccc(C(=O)CCNc2ccc(F)c(Cl)c2)o1	HCV inh 3.2µM | HCV confirm 2.8µM | HCV cytotox inactive
COc1cc(-c2nnc(-c3ccccc3)o2)cc(OC)c1OC	HCV inh inconclusive, Pf growth 48h inconclusive, Pf growth 96h inconclusive | HCV confirm 14µM | HCV cytotox inactive
Cc1oc2c(cc(NS(=O)(=O)c3ccc4c5c(cccc35)C(=O)N4)c3ccccc32)c1C(=O)OC(C)C	HCV inh inconclusive, Pf growth 48h inconclusive
CCC(=O)Nc1cc2c(cc1C(=O)CC)OCCO2	HCV inh 5.6µM (no result: Pf growth 48h) | HCV confirm 13µM | HCV cytotox inactive
COc1cccc(CNS(=O)(=O)c2c(C)[nH]c(C)c2C(=O)N2CCCCC2)c1	none
Cc1cc(=O)oc2c(OS(C)(=O)=O)c(OS(C)(=O)=O)ccc12	none (no result: HCV inh, Pf growth 48h, SARS PLP yeast, AMA1-RON2 inh, Pf growth 96h)
O=C(COc1ccccc1Cl)N1CCCC1	none (no result: Pf growth 96h)
CC1CCCCN1CCNc1nc(=S)[nH]c2ccccc12 (stereo unspecified)	HCV inh 3.5µM, Pf growth 96h 2.3µM | HCV confirm inactive | HCV cytotox inactive
COc1cc([N+](=O)[O-])ccc1NC(=O)CN(C)C	HCV inh inconclusive
Cc1cc(C)cc(OCC(=O)N2CCN(c3ncccn3)CC2)c1	none (no result: NS1 inh, Pf growth 48h, Pf growth 96h)
COc1ccccc1NC(=O)COc1ccc(Br)cc1CO	none (no result: Pf growth 48h)
